Compounds without any hit were thinned out: in the full panel of roughly 83,000, 20% have a hit.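 For each line, cells grew in 96-well plates with the test compound present at a single concentration for 48 hours.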 Unmarked numbers belong to inactive results. The source made the active and inactive calls. How the source made its calls: active means growth percent below 10; inactive means the rest.
How the values were obtained:
Assay in all cases: NCI-60 one-dose screen, 48 h (100 = growth as untreated, 0 = no growth, -100 = all killed)
Settings in all cases: 10 µM unless noted
RPMI-8226 leukemia = tested on: RPMI-8226 leukemia
OVCAR-8 ovarian = tested on: OVCAR-8 ovarian
OVCAR-5 ovarian = tested on: OVCAR-5 ovarian
OVCAR-4 ovarian = tested on: OVCAR-4 ovarian
SK-OV-3 ovarian = tested on: SK-OV-3 ovarian
IGROV1 ovarian = tested on: IGROV1 ovarian
OVCAR-3 ovarian = tested on: OVCAR-3 ovarian
HS 578T breast = tested on: HS 578T breast
NCI/ADR-RES ovarian = tested on: NCI/ADR-RES ovarian
T-47D breast = tested on: T-47D breast
BT-549 breast = tested on: BT-549 breast
MDA-MB-435 melanoma = tested on: MDA-MB-435 melanoma
SW-620 colon = tested on: SW-620 colon
MCF7 breast = tested on: MCF7 breast
HCT-116 colon = tested on: HCT-116 colon
HCC-2998 colon = tested on: HCC-2998 colon
KM12 colon = tested on: KM12 colon

SMILES | growth (RPMI-8226 leukemia) | growth (OVCAR-8 ovarian) | growth (OVCAR-5 ovarian) | growth (OVCAR-4 ovarian) | growth (SK-OV-3 ovarian) | growth (IGROV1 ovarian) | growth (OVCAR-3 ovarian) | growth (HS 578T breast) | growth (NCI/ADR-RES ovarian) | growth (T-47D breast) | growth (BT-549 breast) | growth (MDA-MB-435 melanoma) | growth (SW-620 colon) | growth (MCF7 breast) | growth (HCT-116 colon) | growth (HCC-2998 colon) | growth (KM12 colon)
Nc1ccc(Nc2nccc(-c3ccc4ccccc4c3)n2)cc1 | 29.7% | 48.2% | 69.1% | 56.4% | 60.7% | 38.2% | 46.9% | 43.1% | 18.4% | 57.1% | 57.7% | 8.53% (active) | 33.1% | 19% | 26.2% | 71.9% | 27.2%
C[C@H](CCC(=O)O)[C@H]1CC[C@H]2[C@@H]3CC[C@@H]4/C(=C\c5ccco5)C(=O)/C(=C\c5ccco5)C[C@]4(C)[C@H]3CC[C@]12C | 3.68% (active) | 70.6% | 113% | 80% | 121% | 93% | 24.6% | 69.3% | 80% | 55.6% | 52.9% | 37.1% | 27.4% | 32.5% | 21.8% | 92.8% | 74.5%
O=S(=O)(Nc1ccc(Cl)cc1Cl)c1ccc(-c2cnc(C3CC3)o2)cc1 | 21.6% | 26.5% | 40.2% | 52.6% | 41.6% | 29.2% | -17.8% (active) | 9.44% (active) | 0.514% (active) | 33.9% | 47% | -5.62% (active) | 21% | 15.3% | 24.9% | 39.3% | 33.3%
C=C1CCC2C3(C)COC(C)(C)OC3CCC2(C)C1C/C=C1/C(=O)OCC1OC(C)=O (stereo unspecified) | -42% (active) | -5.77% (active) | 38.3% | 32.3% | 97.4% | 69.6% | -9.88% (active) | 12% | 51% | 27.7% | 52.9% | 27.1% | -38.8% (active) | 16.5% | -21.1% (active) | 100% | 10.1%
O=C1Nc2ccccc2/C1=C/C(=N/c1nnc(-c2ccccc2)s1)c1ccccc1 | -17.5% (active) | 36.8% | 78.9% | 59.2% | 87.3% | 19.7% | -20.2% (active) | 106% | 46.2% | 73.7% | 66.4% | 51.6% | -5.52% (active) | 36.9% | -51.9% (active) | 104% | 87.7%
CC(=O)C1=C(O)C=C2Oc3c(C(=O)/C=C/c4c(Cl)cccc4Cl)c(O)c(C)c(O)c3[C@]2(C)C1=O | -17.7% (active) | -18.9% (active) | -3.17% (active) | 7.41% (active) | -30.9% (active) | -8.78% (active) | -30.6% (active) | -18.1% (active) | -23.4% (active) | -20.2% (active) | -28.9% (active) | -11.6% (active) | 5.36% (active) | -11.2% (active) | -26.8% (active) | -59.6% (active) | -12.1% (active)
CCCCCCCCCCCCS(=O)CC(C)O (stereo unspecified) | 98.6% | 103% | 103% | 101% | 102% | 120% | 120% | 101% | 117% | 98.2% | 109% | 96.3% | 106% | 93.2% | 109% | 111% | 116%
COc1cc2cc(COc3nccc(-c4ccc(Cl)cc4)n3)c(=O)[nH]c2cc1OC | -28.4% (active) | 81.3% | 96.7% | 82.5% | 89.9% | 79.6% | 90.4% | 67.3% | 84.2% | 85.5% | 86.4% | 65.6% | 36.5% | 46.3% | 53.4% | 11.7% | 76.2%
CNc1nc(C)c(-c2nc(Nc3cccc(S(N)(=O)=O)c3)ncc2F)s1 | 2.6% (active) | 8.76% (active) | 3.14% (active) | 29.2% | 8.56% (active) | 4.94% (active) | 10.2% | 3.64% (active) | 5.57% (active) | -2.75% (active) | -17.1% (active) | 17.6% | 8% (active) | 1.33% (active) | 5.28% (active) | 2.96% (active) | 5.25% (active)
COc1ccc2nc3cc(Cl)ccc3c(N3CCN(c4ccnc(N5CCOCC5)n4)CC3)c2c1 | 11.3% | 59.2% | 83.8% | 55.6% | 85.5% | 77.8% | 4.76% (active) | 99.2% | 73.2% | -37.9% (active) | 93.1% | 57% | 3.94% (active) | -82% (active) | 1.63% (active) | 12.9% | 53.2%
CC[C@H](Nc1nc(N)nc(C)c1C#N)c1nc2cccc(NCc3ccc(C(=O)NO)cc3)c2c(=O)n1-c1ccccc1 | 4.78% (active) | -25.7% (active) | 16.8% | 15.5% | -12% (active) | -50.5% (active) | 0.5% (active) | -8.46% (active) | 74.7% | -8.21% (active) | 20.9% | -1.57% (active) | -16.4% (active) | 5.7% (active) | -50.5% (active) | 28.3% | 0.659% (active)
COc1cc(OC)c(/C=C/S(=O)(=O)Cc2cnc(OC)c(N)c2)c(OC)c1 | 29.1% | 18.9% | 55.2% | 50.3% | 11.9% | 29.4% | -13.5% (active) | 47.5% | 7.65% (active) | 15.6% | 8.01% (active) | 13.4% | 22.8% | 11.6% | 3.33% (active) | 17.5% | 9.75% (active)
O=C1C(=O)N(CCCCn2cc(CO)nn2)c2ccccc21 | 99.3% | 102% | 98.6% | 99.2% | 100% | 106% | 115% | 98.8% | 100% | 98.7% | 115% | 98.9% | 99.7% | 100% | 95.5% | 107% | 101%
CC/C(Cc1ccccc1)=C(\c1ccc(OCCN2CCCC2)cc1)c1ccc(OC(C)=O)cc1 | 60.2% | 97.8% | 92.6% | 79% | 107% | 78% | 89.6% | 85.5% | 75.5% | 51.4% | 93.8% | 69.7% | 89.9% | 24.6% | 78.7% | 56.3% | 70.7%
O=C1NC(=O)C(CC(=O)n2c(-c3ccccc3)nc3ccccc32)C(=O)N1 | 101% | 101% | 103% | 103% | 98.3% | 93.3% | 106% | 102% | 103% | 93.5% | 101% | 106% | 104% | 92.4% | 104% | 113% | 101%
CN(C)CC(=O)Nc1ccc(Cn2nnc3c2C(=O)c2nnn(Cc4ccc(NC(=O)CN(C)C)cc4)c2C3=O)cc1 | -34% (active) | -31.6% (active) | -35.7% (active) | -94.9% (active) | -44% (active) | -74.4% (active) | -59.1% (active) | 7.7% (active) | 88.6% | -51.7% (active) | -89.7% (active) | -87.5% (active) | -27.3% (active) | -61.6% (active) | -87.7% (active) | -51.2% (active) | -54.6% (active)
Cc1ccc(S(=O)(=O)n2cc(-c3csc(-c4cn(C)c5ncccc45)n3)c3ccccc32)cc1 | 71.1% | 80.5% | 81.9% | 71.5% | 70.2% | 56.3% | 30.3% | 85.8% | 43.3% | 24.4% | 66.9% | 3.65% (active) | 40% | 19.8% | 36% | 88.4% | 29.3%
O=C1C(Cl)=C(Cl)C(=O)c2c1nc1n2CCCC1 | 99.3% | 100% | 116% | 117% | 90.8% | 104% | 82.5% | 105% | 93.5% | 48.3% | 95.5% | 115% | 81.6% | 70% | 84.1% | 52.5% | 80.5%

From PubChem BioAssay (NCI)
